Experimental data published in PubChem BioAssay AID623939 (Vanderbilt Specialized Chemistry Center, 2012).
Activity calls are given as the source filed them.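 Rule for the calls: active = a compound whose calcium signal at the M5 receptor changes in step with its dose; inactive = the rest.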

Each compound was assayed against Muscarinic acetylcholine receptor M5 (Homo sapiens) (UniProt P08912) (assay: off-target potentiation of hM5 acetylcholine response – CHO cells, Fluo-4 calcium, ACh EC20, selectivity assay for M4 PAM optimization project, SAR follow-up (AID 623939)). Details: series mostly up to 30 µM.
Sequence of Muscarinic acetylcholine receptor M5 (Homo sapiens) (P08912 whole entry, looked up): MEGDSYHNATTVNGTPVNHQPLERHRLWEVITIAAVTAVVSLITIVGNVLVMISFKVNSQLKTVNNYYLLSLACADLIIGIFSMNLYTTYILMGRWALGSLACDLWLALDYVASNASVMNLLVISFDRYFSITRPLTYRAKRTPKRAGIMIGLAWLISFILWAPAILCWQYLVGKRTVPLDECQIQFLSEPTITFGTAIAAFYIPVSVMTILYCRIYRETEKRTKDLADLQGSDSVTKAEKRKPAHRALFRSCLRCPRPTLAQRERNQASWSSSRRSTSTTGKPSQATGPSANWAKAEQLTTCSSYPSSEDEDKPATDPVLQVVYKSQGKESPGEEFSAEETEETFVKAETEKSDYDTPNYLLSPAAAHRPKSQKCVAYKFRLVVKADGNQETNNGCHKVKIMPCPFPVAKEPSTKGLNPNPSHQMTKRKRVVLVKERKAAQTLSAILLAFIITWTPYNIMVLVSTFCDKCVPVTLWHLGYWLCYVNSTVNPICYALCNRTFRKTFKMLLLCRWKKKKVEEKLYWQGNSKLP

outcome, inactive:
COc1ccc(C)c2sc(NC(=O)c3ccncc3)nc12
Cc1nc2sc(C(=O)NCc3cccnc3)c(N)c2c(C)c1Cl
Cc1nc2sc(C(=O)NCc3cccc(F)c3F)c(N)c2c(C)c1Cl
Cc1nc2sc(C(=O)NCCc3ccncc3)c(N)c2c(C)c1Cl
Cc1nc2sc(C(=O)NCc3nccs3)c(N)c2c(C)c1Cl
Cc1nc2sc(C(=O)NC3CC3)c(N)c2c(C)c1Cl
Cc1nc2sc(C(=O)NCc3ccccc3)c(N)c2c(C)c1Cl
Cc1nc2sc(C(=O)NCc3ccc4c(c3)OCO4)c(N)c2c(C)c1Cl
Cc1nc2sc(C(=O)NCc3ccncc3)c(N)c2c(C)c1Cl
Cc1nc2sc(C(=O)NCc3ccncn3)c(N)c2c(C)c1Cl
